In PubChem BioAssay AID651635 (National Center for Advancing Translational Sciences (NCATS), 2012):
Among all 400,000 compounds or so, about 1,900 (0.47%) were called active. Inconclusive results (about 14%) are left out. The call rests on the fitted dose curve; in most records, active means well fitted cell-killing curve with a large enough effect; inconclusive means small, poorly fitted or top-dose-only effect, or effect the other way; inactive means no such curve, though single readings can be large or run the other way. The list comes from a sample in which actives are over-represented; it also holds similar structures and randomly drawn compounds. A call without a number means that no potency is given here.

experiment: Viability Counterscreen for Primary qHTS for Inhibitors of ATXN expression; settings: S2 cells (HEK-293 line with an ATXN2-luciferase reporter) viability, CellTiter-Fluor protease fluorescence, 24 h; series mostly up to 56.7 µM; further: nearly all actives have a fitted effect of over 40% in size
Potency means the concentration at half of the fitted maximal effect.

SMILES	Potency
O=C(/C=C/Sc1ncn[nH]1)c1ccc(Cl)cc1	25.1 µM (active)
COc1ccc(NC(=O)C2Cc3c(-c4ccc(Cl)cc4)ccnc3O2)cc1 (configuration not stated)	inactive
CC(C)(c1ccccc1)c1ccc(OCCN2CCCC2)cc1	inactive
COc1ccc2c(c1OC)C(=O)OC2Nc1nc(-c2ccccc2)cs1 (configuration not stated)	20 µM (active)
COc1ccc(NC(=O)C/C(C)=N/NC(=O)c2cnccn2)cc1Cl	inactive
COc1ccccc1Cc1c(-c2ccc(Cl)cc2)nc2ccc(Cl)cn12	inactive
O=C(OCCN1CCOCC1)c1cccnc1Nc1cccc(C(F)(F)F)c1	inactive
COc1ccc2nc(-c3ccccn3)ccc2c1	inactive
COc1cccc(CSc2nc3nc(C)cc(C)n3n2)c1	inactive
CCOC(=O)[C@]12CCC=C1N(Cc1cccc3ccccc13)C(=O)[C@H](CC(=O)NCc1cccc(C(F)(F)F)c1)C2	inactive
CCOc1ccc(NC(=O)CSc2nc3ccccc3c(=O)n2Cc2cccs2)cc1	inactive
COc1ccc(C)cc1N1C(=O)[C@@H]2C[C@H]1CN2Cc1cccc(OC)c1O	inactive
O=C(c1cn(CC2CCCN(Cc3cc4ccccc4s3)C2)nn1)N1CCCC1 (configuration not stated)	inactive
COc1ccc(NC(=O)C2CCC(CNS(=O)(=O)c3csc(C(N)=O)c3)CC2)cc1OC (configuration not stated)	inactive
CNN/C(N=Cc1ccc([N+](=O)[O-])s1)=N\S(=O)(=O)c1cc(C)c(Cl)cc1SCc1ccccc1	inactive
Cc1ccc2c(C)nc(N3CCCC(C(=O)NC(C)(C)CO)C3)nc2c1 (configuration not stated)	inactive
Cc1ccc(-c2csc(-c3c[nH]c4ccccc34)n2)cc1	inactive
COc1ccccc1OCCNCC(O)COc1cccc2[nH]c3ccccc3c12 (configuration not stated)	28.2 µM (active)
COC(=O)c1nn(-c2cccc(Cl)c2)ccc1=O	inactive
O=C(O)c1ccccc1/C=N/Nc1ccc(S(=O)(=O)Nc2ccc(Cl)cc2)cc1[N+](=O)[O-]	inactive
COc1cnc(-c2ccccn2)nc1Oc1ccc(C(C)(C)C)cc1	10 µM (active)
Cn1c(=O)c2c(ncn2CCc2ccccc2)n(C)c1=O	inactive
CCS(=O)(=O)Nc1cc(C(=O)N2C[C@@H](C)O[C@@H](C)C2)c2c(c1)nc(-c1ccccc1)n2C	inactive
CCOC(=O)C1=C(c2ccc(OC)cc2)C(=O)c2ccccc2C1=O	6.31 µM (active)

SMILES	Potency
Cc1ccc(-c2ccnc(-n3ncc(C(=O)N(C)Cc4cccc5ncccc45)c3C3CC3)n2)o1	inactive
O=C(NCCN1CCOCC1)c1cnn(-c2nccc(-c3cccs3)n2)c1C1CC1	inactive
C[C@@H]1CCC[C@H](C)N1CCCC(O)(c1ccccc1)c1ccccn1 (some centres not stated)	inactive
CCN1C(=O)N[C@@H](c2ccccc2)C(C(=O)OC)=C1C	inactive
COc1cc(C(=O)N2CCC(c3ccncc3)CC2)cc(OC)c1OC	inactive
COc1cc(=O)n2c(c1C(=O)N(C)Cc1nccs1)CCN(Cc1ccc(Cl)cc1)CC2	inactive
COc1ccc(-c2csc(Nc3cccc(C)n3)n2)cc1OC	inactive
COc1cncc(-c2cnc3sc(NCCc4ccccn4)nn23)c1	inactive
COc1ccc(NC(=O)C2(C)Cc3c(-c4cccc(NC(C)=O)c4)ccnc3O2)cc1OC (configuration not stated)	inactive
CC(=O)Nc1cc(C(=O)N2CCc3c(Cl)cccc3C2)cc2ncn(CCc3ccccn3)c12	inactive
CC(C(=O)O)c1ccc(C2CCCCC2)c2ccccc12 (configuration not stated)	inactive
COc1cccc(NC(=O)c2ccc3c(SCC(=O)O)c4c(nc3c2)CCCC4)c1	inactive
CC1CN(C(=O)c2ccc([N+](=O)[O-])s2)CC(C)O1 (configuration not stated)	inactive
Oc1[nH]c2ccccc2c1N=Nc1c(F)c(F)c(F)c(F)c1F	inactive
Oc1ccc2ccccc2c1N=Nc1nccs1	15.8 µM (active)
Cn1nccc1C(=O)NCC1CCC2(CCN(Cc3c(O)ccc4ccccc34)CC2)O1 (configuration not stated)	inactive
CC(O)CNCCOc1cccc(Oc2ccccc2)c1 (configuration not stated)	inactive
CCCCCc1c(Cc2ccccc2)ncn1CCc1ccccc1OC	22.4 µM (active)
N#Cc1ccc(-c2nc3c(Cl)cc(C(F)(F)F)cn3c2Cc2ccccc2C(F)(F)F)cc1	inactive
Cc1nnc(C(=O)NC(C)(C)c2nc(C(=O)NCc3ccc(F)cc3)c(O)c(=O)n2C)o1	inactive
CCCCS(=O)(=O)c1oc(-c2cccs2)nc1S(=O)(=O)c1ccccc1	3.16 µM (active)
COc1ccc2c(c1)CCc1cnc(-n3ncc(C(=O)NCCN4CCOCC4)c3C)nc1-2	inactive
C/C(=N\NC(=O)c1ccccc1F)c1ccccn1	7.94 µM (active)
